Bioassay records deposited in PubChem BioAssay by National Center for Advancing Translational Sciences (NCATS).
In the library only some 15% were active in any assay of this set; here they are far more common.
ELG1 DNA repair – qHTS screen for small molecules that inhibit ELG1-dependent DNA repair in human embryonic kidney (HEK293T) cells expressing luciferase-tagged ELG1. 330,000 compounds, 2.3% hits. HEK293T ELG1-luciferase reporter, luminescence, 16 h; DNA damage induced by 5-fluorouridine. Potency, µM (titrated, usually from 46.1 µM), actives largely listed as inhibitors; also: nearly all actives have a fitted effect of over 55% in size
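Cells (2,000 per well) received 5-fluorouridine plus test compound or DMSO and were incubated 16 hr at 37 °C, 5% CO2. Luciferase activity was read by luminescence 30 min after ONE-Glo addition; signal suppression marked inhibition of damage-induced ELG1 function.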
12-LOX inh – Primary qHTS assay for inhibitors of human arachidonate 12S-lipoxygenase (ALOX12): Round 2. Potency, µM (top dose mostly 108 µM), actives largely listed as inhibitors. 580,000 compounds, 1.1% hits. Polyunsaturated fatty acid lipoxygenase ALOX12 (Homo sapiens), P18054. AID 1671190, 2021. purified 12hLO, xylenol orange hydroperoxide absorbance
Target sequence (P18054 whole entry, looked up): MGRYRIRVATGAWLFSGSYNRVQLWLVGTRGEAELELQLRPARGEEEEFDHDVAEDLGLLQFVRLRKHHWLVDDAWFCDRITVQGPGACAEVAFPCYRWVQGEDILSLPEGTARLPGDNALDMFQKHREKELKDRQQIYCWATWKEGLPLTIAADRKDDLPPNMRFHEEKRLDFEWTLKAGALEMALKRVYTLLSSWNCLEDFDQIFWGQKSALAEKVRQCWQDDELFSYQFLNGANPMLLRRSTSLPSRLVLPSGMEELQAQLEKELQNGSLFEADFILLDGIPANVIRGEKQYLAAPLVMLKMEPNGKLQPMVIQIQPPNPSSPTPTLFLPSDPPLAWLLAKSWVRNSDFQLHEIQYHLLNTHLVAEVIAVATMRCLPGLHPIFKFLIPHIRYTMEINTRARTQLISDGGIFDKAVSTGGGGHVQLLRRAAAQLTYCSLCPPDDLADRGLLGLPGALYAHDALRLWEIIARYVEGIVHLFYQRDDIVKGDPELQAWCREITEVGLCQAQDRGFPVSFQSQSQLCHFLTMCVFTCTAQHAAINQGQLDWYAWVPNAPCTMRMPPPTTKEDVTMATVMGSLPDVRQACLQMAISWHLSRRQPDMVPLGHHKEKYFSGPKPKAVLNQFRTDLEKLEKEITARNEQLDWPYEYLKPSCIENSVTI
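Purified human 12hLO (150 nM final) in 25 mM Hepes, 0.01% Triton X-100, pH 7.0 was preincubated 15 min at room temperature with compound. Then 40 uM arachidonic acid was added, 30 min. Hydroperoxide was read by Fe-XO absorbance ratio 573/405 nm.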
RORgamma inh – qHTS for inhibitors of ROR gamma transcriptional activity; Nuclear receptor ROR-gamma (Mus musculus), P51450; Drosophila S2 Gal4-RORgamma UAS-luciferase reporter, 20 h; Potency, µM (top dose mostly 53.6 µM), actives largely listed as inhibitors; 310,000 compounds, 5.4% hits; also: nearly all actives have a fitted effect of over 60% in size
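Using a luciferase readout, inhibitors were identified by reduced reporter activity in Drosophila cells coexpressing a copper-inducible Gal4–ROR gamma fusion and UAS-driven Photinus luciferase, incubated 20 hr after 700 uM copper sulfate.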
DT40 TDP1 CPT – qHTS for Inhibitors of human tyrosyl-DNA phosphodiesterase 1 (TDP1): qHTS in cells in presence of CPT | Potency, µM (doses to about 46.2 µM), most hits filed as inhibitors | chicken DT40 Tdp1-/-;hTDP1 cells + 20 nM CPT, ATP luminescence, 48 h | 420,000 compounds, 12% hits; also: nearly all actives have a fitted effect of over 55% in size
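Chicken DT40 Tdp1-/- cells stably complemented with human TDP1 were seeded at 400 cells/well in medium containing 20 nM camptothecin, exposed to pin-transferred compounds, and grown at 37 °C for at least 48 hr. Viability was read as ATP luminescence.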
DT40 TDP1 no CPT – qHTS for Inhibitors of human tyrosyl-DNA phosphodiesterase 1 (TDP1): qHTS in cells in absence of CPT | DT40 Tdp1-/- hTDP1 cells, no CPT, ATP luminescence, 48 h | Potency, µM (series often up to 46.2 µM), actives largely listed as inhibitors | 420,000 compounds, 15% hits | AID 686978, 2013; also: nearly all actives have a fitted effect of over 55% in size
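Camptothecin absent (DMSO only). Human TDP1-complemented DT40 knockout cells, 400 cells/well, 37 °C for minimum 48 hr; ATP measured via CellTiter-Glo, 30 min dark incubation, luminescence.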
Gal4-VP16 FLuc – VP16 counterscreen qHTS for inhibitors of ROR gamma transcriptional activity. 310,000 compounds, 3.5% hits. Potency, µM (highest dose often 53.6 µM), hits mostly inhibitors. Drosophila S2 Gal4-VP16 UAS-luciferase, luminescence, 20 h;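 also: Gal4-VP16 expression switched on by copper sulfate through the metallothionein promoter; nearly all actives have a fitted effect of over 50% in size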
Numbers stand for hits; – = inactive; ? = inconclusive; · = no result given; ! = not active in a repeat. Calls follow the shape of the dose curve; as a rule, active = well fitted curve in the direction sought with a large enough effect; inconclusive = small, poorly fitted or top-dose-only effect, or another doubt; inactive = no such curve, though single readings can be large; an effect the other way counts as inactive or inconclusive.

SMILES	ELG1 DNA repair	12-LOX inh	RORgamma inh	DT40 TDP1 CPT	DT40 TDP1 no CPT	Gal4-VP16 FLuc
CCN1CCN(C(=S)Nc2cccc(C(F)(F)F)c2)CC1	–	–	–	–	–	?
CC(C)c1ccc(N2C(=O)CC(Sc3ncccn3)C2=O)cc1 (centres undefined)	–	?	?	?	?	?
CCCN(CC(=O)Nc1ccccc1C)C(=O)c1cc2ccccc2oc1=O	·	13µM!	·	–	–	·
Cn1c(=O)c2c(ncn2CC(=O)N(CCC#N)Cc2ccco2)n(C)c1=O	·	–	·	·	·	·
Cc1ccc(-c2ccc(/C=N\NC(=O)c3cc4c(ccc5ccccc54)o3)o2)cc1[N+](=O)[O-]	?	–	–	10µM	9.2µM	–
O=C(N/N=C/C=C/c1ccccc1)c1cc(C2CC2)[nH]n1	–	–	?	–	–	–
COC(=O)c1ccc2nc(-c3ccccc3)c(Cc3cccc(Cl)c3)n2c1	·	–	·	·	·	·
O=C(NCCc1ccccc1)N1CCCC(c2nc(C3CCOCC3)no2)C1 (centres undefined)	·	–	·	·	·	·
CCOC(=O)C1=C(CSc2nc3ccccc3s2)NC(=O)NC1c1cc(C)ccc1C (centres undefined)	?	–	?	?	23µM	–
CNC[C@@H](Cc1ccccc1)NC[C@@H](CC1CCCCC1)NCCCc1ccccc1	?	?	?	8.2µM	9.2µM	?
CCCCc1nc2cc(C(=O)N3CCC(OC)CC3)ccc2o1	?	–	–	–	–	–
O=C1Nc2ccccc2-n2nnnc2C1N1CCN(c2ccc(C(F)(F)F)cc2[N+](=O)[O-])CC1 (centres undefined)	·	–	·	23µM	16µM	·
O=C(Nc1ccc(SC(F)F)cc1)c1cc(-c2ccccc2)nc2ccccc12	·	39.8µM	·	·	·	·
O=C(COc1ccc(Br)cc1F)OCC(=O)N1CCNC1=O	·	–	·	·	·	·
Cc1ccc(NC(=O)c2nn(Cc3ccccc3)c(=O)c3ccccc23)cc1Cl	·	–	·	·	·	·
CSCCC(NC(=O)c1ccco1)C(=O)N1CCCC(C(F)(F)F)C1 (centres undefined)	–	–	·	–	?	·
O=C(O)c1cc(N/N=C/c2ccc3c(c2)OCCO3)ccc1Cl	?	–	?	–	–	11.2µM
CCOC(=O)c1c(S(=O)(=O)N2CCCC(C(=O)NCc3ccc(Cl)cc3)C2)c(C)n(C)c1C (centres undefined)	·	–	·	13µM	?	·
CC1COc2c(N3CCN(C)CC3)c(F)cc3c(=O)c(C(=O)O)cn1c23 (centres undefined)	·	–	–	21µM!	13µM!	–
CC(=O)Nc1nc(-c2ccc3c(c2)CC(C)N3C(=O)C2CC2)c(C)s1 (centres undefined)	8.2µM	–	–	1.2µM	2.1µM	–
Cc1noc(-c2cn(C3CCN(C(=O)c4cccc(Cl)c4)CC3)nn2)n1	·	–	·	·	·	·
COc1cccc(-c2nc(NCc3ccccc3OC)c3ccccc3n2)c1	·	?	–	?	?	–
COc1ccc(-c2nc3ccccc3o2)cc1NC(=O)CSc1ccc(Cl)cc1	?	?	1.4µM	?	?	–
CC(c1cccs1)N(C)CC1CCCCC1 (centres undefined)	·	–	·	·	·	·
CC(Sc1cc(C(=O)NC2CC2)c2ccccc2n1)C(=O)N1CCCC1 (centres undefined)	·	–	·	·	·	·
O=[N+]([O-])c1ccc(/C=N/n2cnc3ccccc32)s1	?	–	–	3.7µM	3.7µM	?
CCN1CCCC1CNC(=O)c1cc(N)ccc1OC (centres undefined)	·	–	·	–	–	·
COc1ccc(/C=C(\C#N)c2nc(-c3cc4c(ccc5ccccc54)oc3=O)cs2)cc1O	·	–	·	2.9µM	3.3µM	·
NC(=S)N/N=C\c1c2ccccc2cc2ccccc12	?	?	–	15µM	?	?
Cc1ccc(C2Cn3nnc(C(=O)N4CCN(C(=O)c5ccccn5)CC4)c3CO2)cc1 (centres undefined)	·	–	·	·	·	·
